# A selection: hits, their analogues and other compounds. The true share with any hit is near 4.1%.
# ALR inh: inhibitors of human ALR sulfhydryl oxidase, primary screen, biochemical, H2O2 detection, HRP-luminol luminescence, single point; 3.8% of 290,000 active; FAD-linked sulfhydryl oxidase ALR (Homo sapiens), P55789; purified ALR, DTT oxidation; inhibition, % (concentration not given with the values); AID 485317, 2010;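 active = mean replicate inhibition above about 79%, with every replicate also reaching it, limit read from the data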
# CFTR F508del cor: F508del CFTR correction, initial screen, CFBE line, single point. 0.36% of 350,000 active. activity (quench increase), % at 7.58 µM. CFBE cells, YFP halide quenching; stimulated with forskolin plus potentiator P3; % fluorescence drop versus neutral controls. AID 720511, 2013;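 active = mean added fluorescence quench of at least 8% versus neutral control, with both replicates also reaching 8%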;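 note: cells transiently co-express mutant CFTR-F508del with the halide-sensitive YFP; corrector assay measuring rescue of mutant channel to the surface after 24 h compound exposure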
# NSD2 HMT inh: NSD2 histone methyltransferase inhibitors, primary screen, biochemical, AlphaScreen, single concentration, set 2; Histone-lysine N-methyltransferase NSD2 (Homo sapiens), O96028; NSD2 peptide methylation, 120 min; inhibition, % at 12.5 µM; 0.54% of 310,000 active; AID 743445, 2014; in the data active = inhibition above about 50%
# Target sequence (O96028 whole entry, looked up): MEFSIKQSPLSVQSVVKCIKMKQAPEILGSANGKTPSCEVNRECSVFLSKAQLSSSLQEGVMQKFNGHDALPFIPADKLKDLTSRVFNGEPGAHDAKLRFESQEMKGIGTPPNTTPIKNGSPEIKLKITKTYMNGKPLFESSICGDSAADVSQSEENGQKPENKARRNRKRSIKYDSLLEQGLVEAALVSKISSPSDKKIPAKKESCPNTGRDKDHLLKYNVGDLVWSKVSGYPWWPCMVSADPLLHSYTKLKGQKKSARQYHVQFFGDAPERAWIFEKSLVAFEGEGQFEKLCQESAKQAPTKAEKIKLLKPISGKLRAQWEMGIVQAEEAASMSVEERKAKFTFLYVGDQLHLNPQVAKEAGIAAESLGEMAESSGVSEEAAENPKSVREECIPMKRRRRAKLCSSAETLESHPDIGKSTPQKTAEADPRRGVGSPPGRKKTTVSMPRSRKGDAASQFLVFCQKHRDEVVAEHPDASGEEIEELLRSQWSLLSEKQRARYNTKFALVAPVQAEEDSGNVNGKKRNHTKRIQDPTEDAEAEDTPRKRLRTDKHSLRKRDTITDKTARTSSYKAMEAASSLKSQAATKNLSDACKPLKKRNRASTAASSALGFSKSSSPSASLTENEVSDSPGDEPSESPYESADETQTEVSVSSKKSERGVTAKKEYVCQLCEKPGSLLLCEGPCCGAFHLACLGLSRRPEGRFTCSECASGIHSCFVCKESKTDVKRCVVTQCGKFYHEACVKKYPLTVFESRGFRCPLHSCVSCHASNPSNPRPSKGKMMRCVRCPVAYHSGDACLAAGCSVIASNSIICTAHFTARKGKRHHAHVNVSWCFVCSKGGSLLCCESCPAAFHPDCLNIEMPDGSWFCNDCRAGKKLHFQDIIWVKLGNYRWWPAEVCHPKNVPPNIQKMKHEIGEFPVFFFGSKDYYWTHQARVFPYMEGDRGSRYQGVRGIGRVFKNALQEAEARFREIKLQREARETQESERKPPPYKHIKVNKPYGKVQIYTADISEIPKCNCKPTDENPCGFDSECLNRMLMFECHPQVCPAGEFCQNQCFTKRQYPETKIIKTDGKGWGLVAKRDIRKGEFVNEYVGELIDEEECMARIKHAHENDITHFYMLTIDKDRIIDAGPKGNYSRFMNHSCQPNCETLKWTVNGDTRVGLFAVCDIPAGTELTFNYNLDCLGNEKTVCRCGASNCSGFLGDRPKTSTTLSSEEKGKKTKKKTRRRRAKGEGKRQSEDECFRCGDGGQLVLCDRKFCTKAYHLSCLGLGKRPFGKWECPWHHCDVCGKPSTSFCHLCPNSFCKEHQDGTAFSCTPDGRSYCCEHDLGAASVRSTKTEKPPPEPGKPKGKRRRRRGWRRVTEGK
# Env fusion inh: inhibitors of HIV-1 Env-driven cell-cell fusion, primary screen, HeLa-JRFL effector, CEM21 target cells, luciferase; inhibition, % at 12.3 µM; 1.1% of 360,000 active;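 active = mean replicate inhibition score of at least 50 and every replicate individually at or above 50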;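 note: 0% = plate neutral controls and 100% = maraviroc near 300 nM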
# PglD DTNB: C. jejuni PglD acetyltransferase inhibitors, primary screen, biochemical, DTNB colorimetric, single point. UDP-N-acetylbacillosamine N-acetyltransferase PglD (Campylobacter jejuni). inhibition, % at 12.5 µM. AID 602405, 2012. 0.098% of 360,000 active. purified PglD enzyme, DTNB colorimetric CoA detection; in the data active = inhibition above about 16%, passing the limit was not always enough
# CASP6 VEID inh: human caspase-6 inhibitors, primary screen, biochemical, VEID-R110 fluorescence, single point, set 2. P55212. purified caspase-6, Z-VEID-R110 cleavage fluorescence. inhibition, % at 12.5 µM. 0.53% of 350,000 active. AID 686996, 2013;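 active = mean inhibition across replicates at least about 35%, with every replicate also reaching that limit, limit read from the data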;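 note: 0% = median of neutral control wells and 100% = no fluorescence left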
# Active calls of the source: *; / = no result shown; ! = not active in a repeat; [ ] = remark or other dose.
SMILES,ALR inh,CFTR F508del cor,NSD2 HMT inh,Env fusion inh,PglD DTNB,CASP6 VEID inh
C[C@H]1CN([C@@H](C)CO)C(=O)c2cccc(NC(=O)C3CCOCC3)c2O[C@@H]1CN(C)S(C)(=O)=O,/,0,/,6[16.7 µM],4,-3
O=C(O)CCCC(=O)N1CCN(c2cccc(Cl)c2)CC1,-6,/,1,/,3,/
CN(C)CCNc1ccc(-c2nn(C)c(=O)c3ccccc23)cc1[N+](=O)[O-],/,0,22,25,/,0
CCCC#Cc1ccc2c(c1)O[C@@H](CN(C)S(=O)(=O)c1cccc(OC)c1)[C@@H](C)CN([C@H](C)CO)S2(=O)=O,/,2,/,31[16.7 µM],/,/
Cc1ccc(C)c(C(=O)NC2CC(C)(C)NC(C)(C)C2)c1,/,/,/,3,-2,/
O=C(c1cnccn1)N1CC[C@@H]2[C@@H](CO)Nc3ccc(-c4ccccc4)cc3[C@@H]21,/,1,/,/,2,-1
O=C(O)c1cnc(-c2ccccc2)nc1Sc1cccc(Cl)c1,96*,/,/,-21,/,/
C[C@H](CO)N1C[C@H](C)[C@@H](CN(C)Cc2ccc(Cl)c(Cl)c2)Oc2c(NS(=O)(=O)c3cccs3)cccc2C1=O,0,1,/,62*!,-1,2
Cc1cc(Nc2nc3ccccc3nc2Cl)n(-c2ccccc2C)n1,10,/,-16,/,0,/
COc1ccccc1-c1cnc2c(c1)C(=O)N([C@H](C)CO)C[C@H](C)[C@H](CN(C)CC1CC1)O2,/,-1,/,-15[16.7 µM],/,/
COc1ccc2c3c(n(C)c2c1)[C@H](CO)N(C(=O)CN1CCOCC1)CC31CCN(C(=O)Nc2cccc(F)c2)CC1,/,1,/,/,/,2
C/C(=C/CCC(C)(O)C1CC[C@@]2(C)[C@@H]3CC=C4[C@@H](CC[C@H](O[C@H]5O[C@@H](CO)[C@H](O)[C@@H](O)[C@@H]5O)C4(C)C)[C@]3(C)C(=O)C[C@]12C)CO[C@@H]1O[C@H](CO)[C@@H](O)[C@H](O)[C@H]1O (stereo partly specified),3,2,/,88*,0,-1
CCCN(C)C[C@H]1OCCCC[C@@H](C)Oc2ccc(NC(=O)c3ccncc3)cc2C(=O)N([C@@H](C)CO)C[C@H]1C,/,-1,/,0[16.7 µM],/,/
COC(=O)c1ccc(CSc2n[nH]c(=S)s2)o1,92*,/,0,/,5,/
COc1cccc(C#Cc2ccc3c(c2)O[C@@H](CN(C)C(=O)c2ccccn2)[C@H](C)CN([C@@H](C)CO)S3(=O)=O)c1,/,9.8*,/,-7[16.7 µM],2,-7
O=C(O)CCCN1C(=O)/C(=C\c2ccccc2OCc2ccccc2)SC1=S,13,2,/,5,/,20
C[C@@H]1CCCCO[C@@H](CN(C)C(=O)Nc2ccc(F)cc2)[C@H](C)CN([C@H](C)CO)C(=O)c2cc(NS(=O)(=O)c3cn(C)cn3)ccc2O1,/,2,/,-9[16.7 µM],8,1
CCOc1cc(/C=N/NC(=O)c2ccc(CN3CCOCC3)cc2)ccc1OCc1ccccc1,1,/,-1,56*,4,/
COc1ccc2cc(/C=N/NC(=O)CN3CCOCC3)c(Cl)nc2c1,/,/,0,/,/,/
O=C(Nc1ccc2c(c1)OCO2)N[C@H]1CC[C@H](CC(=O)N2CCN(c3ccccc3)CC2)O[C@H]1CO,/,-3,/,-8[16.7 µM],8,-1
CC(=O)N1CC2(C1)[C@H](c1ccccc1)[C@H](CO)N2S(=O)(=O)c1ccccc1,/,-1,/,/,/,1
Cc1n[nH]c(C)c1S(=O)(=O)N(CC(=O)NC1CCCC1)c1ccc(C(C)C)cc1,81*,0,/,86*,0,-2
Cc1ccc(NC(=O)CSc2nc3ccccc3c(=O)n2CCCN2CCCCC2)cc1C,98*,/,4,-96,4,/
Cc1ccc(C)c(N2CCN(CCCNC(=O)CCC(=O)N3CCOc4ccc(Cl)cc43)CC2)c1,17,-1,9,26,/,-4
CCC1C(=O)N=C(SCC(=O)Nc2ccc(S(N)(=O)=O)cc2)NC1=O (stereo unspecified),100*,2,-2,-4,/,5
SMILES,ALR inh,CFTR F508del cor,NSD2 HMT inh,Env fusion inh,PglD DTNB,CASP6 VEID inh
O=C(CSc1nnc(-c2cccnc2)s1)Nc1ccnc2ccccc12,/,/,/,55*,/,/
O=C(C1CCC(CNc2nc(=S)[nH]c3ccccc23)CC1)N1CCN(c2ccccn2)CC1 (stereo unspecified),/,/,5,65*,-2,/
C[C@H](CO)N1C[C@H](C)[C@H](CN(C)Cc2ccc(-c3ccccc3)cc2)Oc2c(NC(=O)C3CCCCC3)cccc2C1=O,/,7,/,-4[16.7 µM],/,/
O=C(C[C@H]1CC[C@@H]2[C@H](COC[C@H](O)CN2Cc2cccc(Cl)c2)O1)NCC1CCCCC1,/,1,/,20[16.7 µM],-1,/
Cc1cc(F)ccc1-c1cc(C(=O)NCC2CCCCC2)[nH]n1,/,1,-4,4,5,0
O=C(NC1CCCC1)C(c1ccc(F)cc1)N(Cc1ccc(F)cc1)C(=O)CCl (stereo unspecified),4,/,2,-17,-14,-3
O=C(CCN1CCCCC1)N[C@@H]1CC[C@@H](CCn2cc(-c3ccccc3)nn2)O[C@@H]1CO,/,3,/,75*[16.7 µM],1,-2
CNC[C@@H]1Oc2c(NS(=O)(=O)c3cccs3)cccc2C(=O)N([C@@H](C)CO)C[C@@H]1C,/,6,/,/,-4,0
CN(C1=C(N2CCCCC2)C(=O)c2ccccc2C1=O)c1ccccc1,7,/,0,7,-1,/
CC1(C)C2CCC(C2)C1(C)NC(=O)CNCC1CCCCC1 (stereo unspecified),-30,/,0,61*,/,0
COCCSc1ccccc1C(=O)N1CCN(c2ccccc2)CC1,87*,-1,5,0,2,0
Cc1ccc(NC(=O)c2cc(-c3cc(Cl)ccc3C)n[nH]2)cc1NS(C)(=O)=O,/,0,0,65*,1,-2
Cc1ccc(S(=O)(=O)N2CCN=C2SCc2cccnc2)cc1,98*,0,-3,-1,/,-3
O=S(=O)(c1cccc(-c2csc(-c3cccnc3)n2)c1)N1CCOCC1,99*,-6,1,-32,-3,0
C[C@@H]1CN([C@@H](C)CO)S(=O)(=O)c2ccc(Br)cc2O[C@H]1CN(C)Cc1cccnc1,/,1,/,6[16.7 µM],-1,-5
COc1ccc(Nc2c3c(nc4ccccc24)CCCC3)cc1OC,99*,1,9,1,/,1
COc1cccc(N=c2oc3cc(O)ccc3cc2C(=O)NCC2CCCO2)c1 (stereo unspecified),-11,-3,0,-4,-2,-1
CCn1nc(C)cc1C(=O)N1CCCC(Nc2ccc(C(C)C)cc2)C1 (stereo unspecified),/,0,2,0,-3,3
O=C(CNC(=O)c1ccccn1)N/N=C/c1ccc2c(c1)OCO2,72,1,0,10,/,1
O=C(CCN1Cc2ccccc2C1)c1ccc2c(c1)OCCO2,19,/,12,/,1,/
CCCn1nc([N+](=O)[O-])c(C(C#N)c2nc3ccccc3s2)c(Cl)c1=O (stereo unspecified),97*,/,52*,29,-3,/
O=C(N/N=C/c1cc(Br)c(O)c(Br)c1)c1cccnc1,39,-1,0,2,-2,-1
O=C(O)Cc1c[nH]c2cccc(O)c12,16,2,/,/,1,54*
CCOc1cccc(N(C(=O)Cc2cccs2)C(C(=O)NC2CCCCC2)c2cccn2C)c1 (stereo unspecified),1,/,/,89*,5,/

# High-throughput results as filed in PubChem BioAssay.
